# Data as given in PubChem BioAssay (NCATS).
# “And” between values parts separate entries of the source, which are not always exact repeats. Identical values can stand only once.
# Assay: qHTS profiling for inhibitors of Plasmodium falciparum (DD2) proliferation (AID 743323)
# Conditions: lower = more inhibition; at 28.7 µM (top of the series) unless noted
# Source text: Plasmodium falciparum is a virulent malarial parasite that kills 1-2 million people worldwide each year. Transmitted by mosquitoes, the sporozoite form of the parasite enters the blood stream to infect hepatocytes, where they become merozoites that infect red blood cells (erythrocytes). Within erythrocytes, merozoites begin a […] cycle of growth and division, after which the parasite is released to infect new red blood cells. Gametocytes, which form within erythrocytes as well, circulate in the bloodstream and are ingested by the mosquito, thereby completing the life cycle. To profile malarial isolates for differential chemical responses and to identify inhibitors of malarial growth, an assay that measures P. falciparum growth and replication within erythrocytes was employed. This assay uses a DNA binding fluorescent dye (SYBR Green) to detect parasite DNA following cell lysis. Because mature erythrocytes lack DNA, only Plasmodium-derived DNA is detected.
# The SYBR Green viability assay was adapted from a method described previously (Plouffe et al., 2008). For screening 3 ul culture medium was dispensed into 1536 well black clear bottom plates (Aurora Biotechnologies) using a Multidrop Combi (Thermo Fisher Scientific Inc.), 23 nL compounds in DMSO were added by a pin tool (Kalypsys), and 5 ul of erythrocytes infected with P. falciparum (0.3% parasitemia, 2.5% hematocrit final concentration) were added. The plates were incubated at 37 C in a humidified incubator in 5% CO2 for 72 h, and 2 ul lysis buffer (20 mM Tris HCl, 10 mM EDTA, 0.16% saponin, […]% triton X, 10X SYBR Green I supplied as 10,000X […] by Invitrogen) was added to each well. The plates were mixed for 25 sec with gentle shaking and incubated overnight at room temperature in the dark. The following morning, fluorescence intensity at 485(14) nm excitation and 535(25) nm emission wavelengths was measured on an EnVision (Perkin Elmer) plate reader. Plate reads were normalized relative to the control inhibitor (0.29 uM artemisinin) and vehicle (DMSO) wells present on each plate and then corrected by an algorithm using vehicle-only control plates at the beginning and end of the compound plate stack.
row,Compound,"activity, percent of control"
1,CC(C)C[C@H](NC(=O)[C@H](Cc1ccccc1)NC(=O)c1cnccn1)B(O)O,-0.17%
2,Cc1ccc(NC(=O)c2ccc(CN3CCN(C)CC3)cc2)cc1Nc1nccc(-c2cccnc2)n1,7.63%
3,CCOC(=O)C1=C(O)C(=O)N(Cc2ccccc2)C1,82.3%
4,CCOC(=O)C(C)Oc1cccc2c(=O)n(CC(=O)Nc3ccc4c(c3)OCCO4)ccc12 (stereo not drawn),97.4%
5,CN(C)c1ccc2nc3ccc(=[N+](C)C)cc-3sc2c1,3.2% [at 57.5 µM]
6,CCN(CCO)CCCC(C)Nc1ccnc2cc(Cl)ccc12 (stereo not drawn),105% and 9.47%
7,Cc1cccc(C)c1OCC(=O)N[C@@H](Cc1ccccc1)[C@@H](O)C[C@H](Cc1ccccc1)NC(=O)[C@H](C(C)C)N1CCCNC1=O,0.873%
8,COc1cc2c(N3CCN(C(=O)Nc4ccc(OC(C)C)cc4)CC3)ncnc2cc1OCCCN1CCCCC1,3.98%
9,C[C@@H](N)C1CCC(C(=O)Nc2ccncc2)CC1 (stereo partly drawn),103%
10,Cc1cccc(-c2[nH]ncc2-c2ccc3ncccc3n2)n1,107% [at 57.5 µM]
11,Nc1nc(Cl)nc2c1ncn2[C@H]1C[C@H](O)[C@@H](CO)O1,93.6% [at 57.5 µM]
12,Nc1cccc2c1CN(C1CCC(=O)NC1=O)C2=O (stereo not drawn),89.3% [at 57.5 µM] and 104% [at 57.5 µM]
13,Cc1cccc(C#Cc2ccccc2)n1,85.7%
14,O=c1cc(N2CCOCC2)oc2c(-c3ccccc3)cccc12,96.7%
15,Cc1nc(Nc2ncc(C(=O)Nc3c(C)cccc3Cl)s2)cc(N2CCN(CCO)CC2)n1,71.4%
16,S=c1nc[nH]c2nc[nH]c12,88.8% [at 57.5 µM]
17,CC(C)c1ccc2c(c1)c(SC(C)(C)C)c(CC(C)(C)C(=O)O)n2Cc1ccc(Cl)cc1,27.3%
18,Cc1cc(C2CCCCC2)n(O)c(=O)c1,0.27%
19,CCc1nc(N)nc(N)c1-c1ccc(Cl)cc1,90.3%
20,CCN(CC)CCOc1ccc(Nc2ncc3cc(-c4c(Cl)cccc4Cl)c(=O)n(C)c3n2)cc1,1.4%
21,NC(=NCc1ccccc1)NC(=O)c1nc(Cl)c(N)nc1N,10.1% [at 18.4 µM]
22,CCCCN(CCCC)CCC(O)c1cc2c(Cl)cc(Cl)cc2c2cc(C(F)(F)F)ccc12 (stereo not drawn),0.468% [at 9.63 µM]
23,COc1cc(Nc2c(C#N)cnc3cc(OCCCN4CCN(C)CC4)c(OC)cc23)c(Cl)cc1Cl,4.4%
